{"source": "PubChem BioAssay (Tox21)", "note": "Calls of active or inactive are those of the source. Where a call stands in place of a potency, no number is given. The call rests on the fitted dose curve.", "data": [{"biological_target": "Gonadotropin-releasing hormone receptor (Homo sapiens) (UniProt P30968)", "sequence (P30968 whole entry, looked up)": "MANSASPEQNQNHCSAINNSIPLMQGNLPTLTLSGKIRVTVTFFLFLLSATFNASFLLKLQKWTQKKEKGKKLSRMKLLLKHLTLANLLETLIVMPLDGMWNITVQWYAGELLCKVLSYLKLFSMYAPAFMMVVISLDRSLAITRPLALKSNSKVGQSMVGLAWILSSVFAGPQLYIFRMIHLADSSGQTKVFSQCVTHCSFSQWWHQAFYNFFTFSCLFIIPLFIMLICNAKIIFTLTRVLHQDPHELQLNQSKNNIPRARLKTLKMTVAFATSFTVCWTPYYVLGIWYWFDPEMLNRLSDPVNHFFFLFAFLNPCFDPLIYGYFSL", "assay": "Human gonadotropin-releasing hormone receptor (GnRHR) small molecule agonists, calcium flux assay in GnRHR-HEK293 cells (AID 1920063); further: nearly all actives have a fitted effect of over 35% in size", "conditions": "calcium flux fluorescence, agonist mode; series mostly up to 57.6 µM", "source_text": "National Center for Advancing Translational Sciences [NCATS]\nDivision of Preclinical Innovation [DPI]\nU.S. Environmental Protection Agency [EPA]\nNational Institutes of Environmental Health Sciences [NIEHS]\nNational Toxicology Program [NTP]\nU.S. Food and Drug Administration [FDA]\nGonadotropin-releasing hormone receptor (GnRHR) is a G-protein-coupled receptor (GPCR) and acts (through phospholipase C) to increase intracellular inositol trisphosphate and then release intracellular calcium stores. Cell-based GnRHR-Hek293 calcium influx assay is using HEK293 cells that have been genetically engineered to express the human GnRHR, which activity can be measured by calcium signaling. A compound/drug can activate (agonist) GnRHR that can be monitored by levels of intracellular calcium.\nGnRHR-HEK293 cells developed by Codex Corp contain human GnRHR reporter gene, which was stably integrated into HEK 293 cells. The compound activation can be detected by fluorescence intensity via calcium flux assay. This cell line has been used to screen the Tox21 10K compound library to identify GnRHR agonists.\nGnRHR-Hek293 cells were dispensed at 1500cells/4uL/well in 1536-well black wall/clear bottom plates using a multidrop dispenser. After the assay plates were incubated at a 37 C/5% CO2 incubator for 18 hours, 4 uL of Calcium Dye Solution was added to each well. The plates were incubated at 37 C for 1 hour. For agonist mode, 23 nL of compounds dissolved in DMSO, positive controls or DMSO only was transferred to the assay plate by a pin tool station. The fluorescence intensity in the plates was measured using FDSS 7000EX kinetic plate reader with a filter set of Ex/Em=480/540 for 3 min at 1 sec intervals. Each test compound was measured at 15 concentrations and in triplicates.", "values": [{"smiles": "COC(=O)c1cccnc1", "Potency": "inactive"}, {"smiles": "Cc1cc(Cc2cc(C)cc(C(C)(C)C)c2O)c(O)c(C(C)(C)C)c1", "Potency": "inactive"}, {"smiles": "CCc1cccc2c3c([nH]c12)C(CC)(CC(=O)O)OCC3", "note": "(stereo not given)", "Potency": "inactive"}, {"smiles": "Cc1c(OCC(F)(F)F)ccnc1CS(=O)c1nc2ccccc2[nH]1", "note": "(stereo not given)", "Potency": "inactive"}, {"smiles": "COc1cc([C@@H]2c3cc4c(cc3[C@H](O)[C@H]3COC(=O)[C@H]23)OCO4)cc(OC)c1OC", "Potency": "inactive"}, {"smiles": "Nc1ccccc1[N+](=O)[O-]", "Potency": "inactive"}, {"smiles": "CC1(C)C(=O)N(Cl)C(=O)N1Cl", "Potency": "inactive"}, {"smiles": "NS(=O)(=O)c1cc2c(cc1Cl)NC=NS2(=O)=O", "Potency": "inactive"}, {"smiles": "CC1(C)S[C@@H]2[C@H](NC(=O)COc3ccccc3)C(=O)N2[C@H]1C(=O)O", "Potency": "inactive"}, {"smiles": "CCCCCCCCCCCCCCCC(=O)OC(C)C", "Potency": "inactive"}, {"smiles": "CC(=O)N[C@@H](CS)C(=O)O", "Potency": "inactive"}, {"smiles": "O=C(O)c1ccc(O)cc1", "Potency": "inactive"}, {"smiles": "COC(=O)C(C)Oc1ccc(Oc2ncc(C(F)(F)F)cc2Cl)cc1", "note": "(stereo not given)", "Potency": "inactive"}, {"smiles": "c1ccc2[nH]c(-c3cscn3)nc2c1", "Potency": "inactive"}, {"smiles": "Oc1ccc2ccccc2c1N=Nc1ccccc1", "Potency": "inactive"}, {"smiles": "NC(=O)N/N=C/c1ccc([N+](=O)[O-])o1", "Potency": "inactive"}, {"smiles": "COCC(=O)O", "Potency": "inactive"}, {"smiles": "C=C(C)C(=O)OCCC[Si](OC)(OC)OC", "Potency": "inactive"}, {"smiles": "CC1COC(=O)O1", "note": "(stereo not given)", "Potency": "inactive"}, {"smiles": "CCCCCCCCCC", "Potency": "inactive"}, {"smiles": "C=CN1CCCC1=O", "Potency": "inactive"}, {"smiles": "CC(C)(Oc1ccc(Cl)cc1)C(=O)O", "Potency": "inactive"}, {"smiles": "C[C@]12CCC(=O)C=C1CC[C@@H]1[C@@H]2C(=O)C[C@@]2(C)[C@H]1CC[C@]2(O)C(=O)CO", "Potency": "inactive"}, {"smiles": "CCN(CC)CCOC(=O)c1ccc(N)cc1", "Potency": "inactive"}, {"smiles": "OC(CCl)CCl", "Potency": "inactive"}, {"smiles": "CN(C)CCOC(C)(c1ccccc1)c1ccccn1", "note": "(stereo not given)", "Potency": "inactive"}, {"smiles": "NCCNc1cccc2ccccc12", "Potency": "inactive"}, {"smiles": "CCCCCCCCCCCCO", "Potency": "inactive"}, {"smiles": "Cc1cccc(O)c1", "Potency": "inactive"}, {"smiles": "CC(=O)NS(=O)(=O)c1ccc(N)cc1", "Potency": "inactive"}, {"smiles": "CCCCC(CC)COC(=O)CS", "note": "(stereo not given)", "Potency": "inactive"}, {"smiles": "Nc1nc2ncc(CNc3ccc(C(=O)N[C@@H](CCC(=O)O)C(=O)O)cc3)nc2c(=O)[nH]1", "Potency": "inactive"}, {"smiles": "CCc1ccc(CCOc2ccc(CC3SC(=O)NC3=O)cc2)nc1", "note": "(stereo not given)", "Potency": "inactive"}, {"smiles": "CCCCCNCCCCC", "Potency": "inactive"}, {"smiles": "Cc1occc(=O)c1O", "Potency": "inactive"}, {"smiles": "CCCCCCCCC(=O)O", "Potency": "inactive"}, {"smiles": "C=C(CC(=O)O)C(=O)O", "Potency": "inactive"}, {"smiles": "C=C(C#N)C(=O)OCC", "Potency": "inactive"}, {"smiles": "Cc1ccc([N+](=O)[O-])cc1N", "Potency": "inactive"}, {"smiles": "CC(=O)CC(=O)N(C)C", "Potency": "inactive"}]}]}
